According to PubChem BioAssay:
Activity calls are given as the source filed them.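 The calls were made as follows, unless noted: active = inhibition above 20% together with a positive visual image hit; inconclusive = visual image hit but inhibition not above 20%; inactive = no visual image hit.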

Tests used:
[1] = inhibitors of TNFa-induced NFkB p65 translocation, primary screen, imaging, HUVEC, MLSMR starter and 10KST1 sets (AID 438); conditions: HUVEC TNFa-induced p65 nuclear translocation; cell count: measured here: nuclei count (cytotoxicity indicator), at 2.08 µM; inhibition: at 2 µM, stronger effect = higher value, 0% TNFa-plus-vehicle, 100% no-TNFa wells;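 also: compound added about 3h40 before a 20 min TNFalpha stimulation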;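 as to inhibition: signal is the nuclear over cytoplasmic p65 intensity ratio per well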
[2] = inhibitors of mutant huntingtin aggregation, primary screen, imaging, exon1htt(103Q)mCFP cells, high-content imaging (AID 483;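 active = visual image review flags a hit and inhibition of aggregation exceeds 20%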;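 also: compound exposure lasted 3 days before fixation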;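 as to nuclei count: percent of the per-plate median nuclei count of sample wells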); conditions: exon1htt(103Q)mCFP cell line, aggregate imaging, at 2 µM; inhibition of aggregation: stronger effect = higher value; nuclei count: measured here: cell count, toxicity
[3] = inhibitors of E-selectin induction by TNFa, primary screen, imaging, HUVEC, immunofluorescence, MLSMR starter and 10KST1 sets (AID 487;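 active = visually confirmed hit in the image check and inhibition above 20%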;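 as to inhibition: signal is fraction of cell area covered by stained E-selectin grains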;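 as to nuclei count: 100% = median nuclei count of all wells on the same plate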); conditions: HUVEC TNFalpha-induced E-selectin immunofluorescence imaging, at 2 µM; inhibition: stronger effect = higher value; nuclei count: measured here: cell number, toxicity
[4] = biological target: Voltage-gated potassium channel subunit beta-2 (Rattus norvegicus) (UniProt P62483); experiment: KvBeta enzyme negative modulators, primary screen, biochemical, NADPH fluorescence (AID 622;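 active = fluorescence slope higher than the sample average by over 3 SD, cut at about -0.22 in these data, passing the limit was not always enough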;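 also: slope of raw intensity against log time taken from 70 to 1610 s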); conditions: recombinant KvBeta, 4-cyanobenzaldehyde reduction, at 10 µM, stronger effect = higher value
[5] = biological target: Voltage-gated potassium channel subunit beta-2 (Rattus norvegicus) (UniProt P62483); experiment: KvBeta positive modulators, primary screen, biochemical, NADPH fluorescence (AID 623;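 active = NADPH fluorescence slope more negative than the mean of all samples by about 3 SD, 99.7% confidence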;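 also: fluorescence intensity change per second fitted from 20 to 320 s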); conditions: Recombinant KvBeta, NADPH fluorescence decrease slope, 10 min; at 10 µM; stronger effect = lower value
[6] = biological target: Alpha-2C adrenergic receptor (Homo sapiens) (UniProt P18825); experiment: modulators of alpha2C/GIRK thallium flux, primary screen, cell-based, HEK293 alpha2C/GIRK1/2 (AID 624;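 active = fluorescence slope after compound addition differing from the mean of all screened samples at 99.7% confidence, in either direction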;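 also: slope of fluorescence ratio to pre-addition baseline per second over 15 to 24 s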); conditions: thallium flux BTC fluorescence, at 10 µM, actives lie on both sides
[7] = inhibitors of Sendai virus-induced IRF3 signaling, primary screen, TLR/RLR signaling modifier project, cell-based, Sendai virus stimulus, luciferase, 10K MLSCN set (AID 602276;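 active = inhibition at or above 50% at 10 µM; inactive = inhibition below 50%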;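 also: firefly luciferase from ISG56 promoter only with Renilla not read in this screen; 0% = Sendai virus plus DMSO and 100% = medium plus DMSO without virus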); conditions: HEK293 RL24 IRF3 luciferase reporter, at 10 µM, stronger effect = higher value
[8] = inhibitors of poly I:C-induced TLR3 signaling, primary screen, cell-based, poly I:C stimulus, luciferase, 10K MLSCN set (AID 602277;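 active = inhibition of the reporter signal at or above 50%; inactive = inhibition below 50%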); conditions: HEK293-TLR3 RL24 IRF3 luciferase reporter, at 10 µM, stronger effect = higher value

Sequence of Alpha-2C adrenergic receptor (Homo sapiens) (P18825 whole entry, looked up): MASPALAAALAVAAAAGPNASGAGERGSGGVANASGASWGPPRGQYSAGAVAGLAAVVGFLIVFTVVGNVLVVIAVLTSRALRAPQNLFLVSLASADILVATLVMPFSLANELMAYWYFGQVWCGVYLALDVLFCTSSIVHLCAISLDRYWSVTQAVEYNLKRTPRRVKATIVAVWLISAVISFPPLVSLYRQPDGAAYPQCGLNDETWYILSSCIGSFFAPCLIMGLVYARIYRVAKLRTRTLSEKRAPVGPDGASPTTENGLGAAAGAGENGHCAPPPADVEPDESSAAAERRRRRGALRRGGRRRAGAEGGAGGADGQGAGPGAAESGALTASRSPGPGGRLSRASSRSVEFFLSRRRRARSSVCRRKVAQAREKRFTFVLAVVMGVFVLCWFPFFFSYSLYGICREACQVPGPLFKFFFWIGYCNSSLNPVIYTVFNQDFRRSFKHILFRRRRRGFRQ
Sequence of Voltage-gated potassium channel subunit beta-2 (Rattus norvegicus) (P62483 whole entry, looked up): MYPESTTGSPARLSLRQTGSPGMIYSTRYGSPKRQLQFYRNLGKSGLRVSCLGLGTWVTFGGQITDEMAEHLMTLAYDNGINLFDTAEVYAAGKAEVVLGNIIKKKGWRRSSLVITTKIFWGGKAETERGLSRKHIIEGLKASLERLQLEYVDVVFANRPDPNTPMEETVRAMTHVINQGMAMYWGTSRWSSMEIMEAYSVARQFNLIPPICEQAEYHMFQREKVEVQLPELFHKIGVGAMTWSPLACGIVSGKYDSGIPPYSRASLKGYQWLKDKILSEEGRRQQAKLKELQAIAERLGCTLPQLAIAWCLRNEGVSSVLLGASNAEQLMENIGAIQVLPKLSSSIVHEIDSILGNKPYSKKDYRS

| Structure (SMILES) | cell count [1] | inhibition [1] | inhibition of aggregation [2] | nuclei count [2] | inhibition [3] | nuclei count [3] | fluorescence slope [4] | NADPH fluorescence slope [5] | slope [6] | inhibition [7] | inhibition [8] |
| --- | --- | --- | --- | --- | --- | --- | --- | --- | --- | --- | --- |
| CCC(C)(C(=O)NC1CCCC1)N(C(=O)c1cnccn1)c1c(C)n(C)n(-c2ccccc2)c1=O (stereo not drawn) | 568 | 3.8% (inactive) | 7% (inactive) | 91.3% | 15.6% (inactive) | 89.6% | -0.471 (inactive) | -0.000132 (inactive) | 0.00518 (inactive) | -1.44% (inactive) | 9.08% (inactive) |
| CN(C)C(=O)N1CCC(C(=O)NC2CCCCCCC2)CC1 | 545 | 7.4% (inactive) | 36.8% (active) | 49.6% | -48.1% (inactive) | 106% | -0.381 (inactive) | -2.2e-05 (inactive) | 0.00533 (inactive) | 13% (inactive) | 18.9% (inactive) |
| CCCn1nc(CC(=O)O)c2ccccc2c1=O | 468 | -12.3% (inactive) | 18.8% (inactive) | 123% | -10.6% (inactive) | 119% | -0.426 (inactive) | -3.1e-05 (inactive) | 0.00533 (inactive) | 16.7% (inactive) | 16.8% (inactive) |
| Cc1nn(C)c(C)c1CN(C)C(=O)c1cc2nc(-c3ccco3)cc(C(F)(F)F)n2n1 | 419 | 5.7% (inactive) | -21.4% (inactive) | 128% | -33.1% (inactive) | 106% | -0.182 (inactive) | -2e-05 (inactive) | 0.00389 (inactive) | 1.09% (inactive) | -8.24% (inactive) |
| O=P(O)(CN1CCCCCC1)CN1CCCCCC1 | 575 | 13.9% (inactive) | -5.3% (inactive) | 107% | 6% (inactive) | 112% | -0.484 (inactive) | -5.2e-05 (inactive) | 0.0053 (inactive) | -7.54% (inactive) | 17.4% (inactive) |
| O=C(CSc1nnc(C2CC2)n1Cc1ccccc1)c1ccc(S(=O)(=O)N2CCOCC2)cc1 | 426 | 15.8% (inactive) | 1.1% (inactive) | 96.7% | -55.3% (inactive) | 112% | -0.412 (inactive) | -0.000138 (inactive) | 0.00543 (inactive) | 13.7% (inactive) | 24% (inactive) |
| Cc1c(C(=O)OCc2ccccc2)[nH]c2c1C(=O)CC(c1ccco1)C2 (stereo not drawn) | 721 | 12.7% (inactive) | -170% (inactive) | 3.7% | -63.1% (inactive) | 107% | -0.569 (inactive) | -1.8e-05 (inactive) | 0.00645 (inactive) | 45.4% (inactive) | 80.4% (active) |
| COc1ccccc1NCN1C(=O)CCC1=O | 710 | 5.4% (inactive) | -0.4% (inactive) | 97.3% | -32.2% (inactive) | 104% | -0.551 (inactive) | -2.5e-05 (inactive) | 0.00722 (inactive) | 13.3% (inactive) | 26.9% (inactive) |
| CC(NC(=O)c1noc2c1CCCCC2)c1ccccc1 (stereo not drawn) | 936 | 6.9% (inactive) | -5% (inactive) | 154% | -24.9% (inactive) | 126% | -0.618 (inactive) | -3.4e-05 (inactive) | 0.00631 (inactive) | -24.9% (inactive) | -53.9% (inactive) |
| O=C(Cn1cnc2c(nnn2Cc2ccccc2)c1=O)c1ccc(Cl)cc1 | 561 | 8.2% (inactive) | -6.2% (inactive) | 86.3% | -22% (inactive) | 108% | -0.591 (inactive) | -4.2e-06 (inactive) | 0.00679 (inactive) | 11.9% (inactive) | 21.3% (inactive) |
| CCC(C(=O)O)n1c(C(F)(F)F)nc2ccccc21 (stereo not drawn) | 717 | -29.6% (inactive) | 4.1% (inactive) | 103% | -6.3% (inactive) | 108% | -0.558 (inactive) | -2.1e-05 (inactive) | 0.00512 (inactive) | 7.44% (inactive) | 14.4% (inactive) |
| Cc1nnc(N(C)C(=O)Cc2ccc3c(c2)OCO3)s1 | 709 | -6.1% (inactive) | 15.2% (inactive) | 107% | 6.8% (inactive) | 112% | -0.55 (inactive) | 1.1e-05 (inactive) | 0.00419 (inactive) | 21.5% (inactive) | 39.7% (inactive) |
| CCc1ccc(N2CC(C(=O)OCC(=O)NC3CCS(=O)(=O)C3)CC2=O)cc1 (stereo not drawn) | 260 | 21% (inactive) | 12% (inactive) | 85.2% | 6.8% (inactive) | 91.9% | -0.468 (inactive) | 7e-05 (inactive) | 0.00704 (inactive) | 0.238% (inactive) | 7.99% (inactive) |
| C=CCSc1nnc(NC(=O)c2ccc(S(=O)(=O)NCC3CCCO3)cc2)s1 (stereo not drawn) | 245 | 5.1% (inactive) | -8.6% (inactive) | 88.4% | -146% (inactive) | 114% | -0.496 (inactive) | -4.8e-05 (inactive) | 0.00603 (inactive) | 4.11% (inactive) | 11% (inactive) |
| CCOC(=O)C1CCN(C(=O)CCCCn2c(=O)[nH]c3ccccc3c2=O)CC1 | 517 | -8.6% (inactive) | -27.5% (inactive) | 100% | -54.8% (inactive) | 126% | -0.563 (inactive) | 3.1e-05 (inactive) | 0.00611 (inactive) | 0.817% (inactive) | -29.5% (inactive) |
| c1ccc(-c2nnc(-c3ccco3)n2-c2ccccc2)cc1 | 383 | 4.1% (inactive) | 8.4% (inactive) | 102% | -75.9% (inactive) | 126% | -0.47 (inactive) | -2.4e-05 (inactive) | 0.00639 (inactive) | 15.2% (inactive) | 20.5% (inactive) |
| CCOC(=O)c1[nH]c2ccccc2c1NC(=O)C(CC)CC | 689 | -10.7% (inactive) | -18.7% (inactive) | 118% | -11% (inactive) | 107% | -0.466 (inactive) | -3.3e-05 (inactive) | 0.00668 (inactive) | 12.4% (inactive) | 40.3% (inactive) |
| COCCN(C(=O)c1csnn1)C(C(=O)NC(C)(C)C)c1cccc(OC)c1 (stereo not drawn) | 684 | -1.7% (inactive) | -26.8% (inactive) | 76.2% | 0.2% (inactive) | 102% | -0.515 (inactive) | -2.6e-05 (inactive) | 0.00595 (inactive) | 17% (inactive) | 14.6% (inactive) |
| CCN(CC)C(=O)Cn1c(=O)n(Cc2ccccc2Cl)c2c1c(=O)n(C)c(=O)n2C | 678 | -6.4% (inactive) | 21.9% (inactive) | 94.3% | 49% (inactive) | 85.7% | -0.45 (inactive) | 3.6e-05 (inactive) | 0.00765 (inactive) | 2.5% (inactive) | 10.3% (inactive) |
| COc1ccc(Br)cc1S(=O)(=O)N1CC(C)OC(C)C1 (stereo not drawn) | 359 | 2.8% (inactive) | -12.3% (inactive) | 94% | -42.7% (inactive) | 104% | -0.429 (inactive) | 3.8e-05 (inactive) | 0.0065 (inactive) | -2.27% (inactive) | 9.82% (inactive) |
| Cc1cc(Br)ccc1NC(=O)CNC(=O)CSc1n[nH]c(N)n1 | 390 | -12.1% (inactive) | -13.4% (inactive) | 74.3% | -25.1% (inactive) | 115% | -0.58 (inactive) | -3.3e-05 (inactive) | 0.00679 (inactive) | 13.4% (inactive) | 37.1% (inactive) |
| Cc1nc2ccccc2c2oc(C(=O)NCCN3CCCCC3C)cc12 (stereo not drawn) | 558 | 5.4% (inactive) | 15.4% (inactive) | 87.5% | -1.3% (inactive) | 120% | -0.614 (inactive) | -3.9e-05 (inactive) | 0.00617 (inactive) | 7.56% (inactive) | 66.5% (active) |
| COCCNC(=O)c1cc(-c2cccs2)on1 | 793 | -4% (inactive) | -19.1% (inactive) | 116% | -46.8% (inactive) | 126% | -0.587 (inactive) | 6.5e-06 (inactive) | 0.00598 (inactive) | -27.2% (inactive) | -253% (inactive) |
| COc1ccc(NC(=O)CN(c2ccc(C)cc2)S(C)(=O)=O)c(OC)c1 | 498 | 10.1% (inactive) | -0.7% (inactive) | 92.5% | -180% (inactive) | 139% | -0.392 (inactive) | -6e-05 (inactive) | 0.0037 (inactive) | 4.75% (inactive) | 25.6% (inactive) |
| c1ccc(CNc2ncnc3ccccc23)cc1 | 537 | -12.4% (inactive) | -8.7% (inactive) | 70.8% | -32.1% (inactive) | 107% | -0.408 (inactive) | -4.8e-05 (inactive) | 0.00588 (inactive) | -14.3% (inactive) | -78% (inactive) |
| c1ccc2ncc(-n3cnnn3)cc2c1 | 705 | -4.7% (inactive) | 7.3% (inactive) | 110% | -118% (inactive) | 117% | -0.411 (inactive) | -2e-05 (inactive) | 0.00684 (inactive) | 9.03% (inactive) | 11.8% (inactive) |
| O=C(O)C1CC=CCC1C(=O)Nc1cc(Cl)ccc1Cl (stereo not drawn) | 389 | 4.2% (inactive) | -1.2% (inactive) | 98.5% | 5.3% (inactive) | 102% | -0.505 (inactive) | -2.3e-05 (inactive) | 0.00676 (inactive) | -11.2% (inactive) | 1.01% (inactive) |
| CC(C)(C)OC(=O)NCCc1nnc(SCC(=O)c2ccc(Cl)cc2)o1 | 282 | -3.2% (inactive) | 36.8% (inactive) | 77.1% | -56.7% (inactive) | 85.4% | -0.495 (inactive) | 1.3e-05 (inactive) | 0.00407 (inactive) | 5.48% (inactive) | 34.1% (inactive) |
